This passage reports Potency and outcome results from PubChem BioAssay (Tox21).

The target of assay [1] is Thyrotropin receptor (Homo sapiens) (UniProt P16473). As to the kind of experiment: qHTS assay to identify small molecule antagonists of the thyroid stimulating hormone receptor (TSHR) signaling pathway (AID 1259385; calls by dose curve; note: nearly all actives have a fitted effect of over 20% in size; note: potency is the fitted concentration of half-maximal effect). Summed up: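 Antagonist mode: compound-treated TSHR-expressing HEK293 cells were stimulated with 1.5 ng/mL TSH (final) in presence of Ro20-1724 for 30 min at RT. HTRF cAMP detection after 1 h; each compound tested at 15 concentrations, triplicate.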
A general note: qHTS replaces the single test concentration by a dilution series.

A short description of assay [2]: qHTS assay to identify small molecule agonists of the estrogen receptor alpha (ER-alpha) signaling pathway in the presence of an antagonist - cell viability counter screen (AID 1259386).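 Note: cells exposed to compounds for 22 h at 37 °C before the viability read; nearly all actives have a fitted effect of over 30% in size.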 Note: potency is the fitted concentration of half-maximal effect. Summed up:
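The test measures whether compounds kill ER-alpha reporter cells (VM7Luc4E2) under antagonist co-treatment (ICI-182,780, 10.0nM). Fluorescence from CellTiter-Fluor is read after a 22hr exposure.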

Assay [3] is described as follows: qHTS assay to identify small molecule antagonists of the progesterone receptor (PR) signaling pathway - cell viability counter screen (AID 1346798). Note: nearly all actives have a fitted effect of over 50% in size. Note: potency is the fitted concentration of half-maximal effect. The method, boiled down: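 Viability was determined by ATP-based luminescence (CellTiter-Glo) in PR-UAS-bla HEK293T cells cultured in 2% charcoal-stripped serum and incubated 16 hr with compounds under R5020 stimulation.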

The nature of assay [4]: qHTS assay to identify small molecule agonists of the progesterone receptor (PR) signaling pathway - cell viability counter screen (AID 1346799; calls by dose curve; note: nearly all actives have a fitted effect of over 45% in size; note: potency is the fitted concentration of half-maximal effect). Summed up:
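Viability was scored by ATP luminescence (CellTiter-Glo, 30 min, room temperature) in the same wells used for the reporter readout, after 16 hr compound exposure of PR-UAS-bla HEK293T cells.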

Assay [5] in a line: qHTS assay to identify small molecule agonists of the TGF-beta/Smad signaling pathway - cell viability counter screen (AID 1346829). Note: top concentration of the series differs between compounds; nearly all actives have a fitted effect of over 45% in size. The method, boiled down:
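HEK 293T SBE-bla line, 5 hr compound exposure at 37 C, multiplexed CellTiter-Glo viability read by luminescence.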

A short description of assay [6]: qHTS assay to identify small molecule agonists of the TGF-beta/Smad signaling pathway (AID 1346859; active = well fitted activation curve with a large enough effect in the signal ratio in the repeat runs, not every such curve was filed as active; the % refers to the signal ratio; note: potency is the fitted concentration of half-maximal effect; for activation: series mostly up to about 77 µM). Summed up:
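Dual-wavelength fluorescence (460/530 nm emission) quantified beta-lactamase expression under the Smad binding element in HEK 293T cells following 5 hr compound treatment at 37 C.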

The target of assay [7] is Thyrotropin-releasing hormone receptor (Homo sapiens) (UniProt P34981). As to the kind of experiment: qHTS assay to identify small molecule antagonists of the thyrotropin-releasing hormone receptor (TRHR) signaling pathway (AID 1346877; active = well fitted inhibition curve with a large enough effect in the repeat runs, not every such curve was filed as active; note: series mostly up to about 51 µM). Summed up: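 Overnight-plated (18 h, 37 °C) HEK293 cells expressing TRHR were dye-loaded 2 h, treated with compound, then stimulated with TRH at 1 nM final. Fluorescence intensity was captured every second for 3 min.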

Assay [8] deals with Progesterone receptor (Homo sapiens) (UniProt P06401). Put plainly: qHTS assay to identify small molecule agonists of the progesterone receptor (PR) signaling pathway (AID 1346784; calls by dose curve; note: nearly all actives have a fitted effect of over 30% in size). Summed up: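 The screen uses PR-UAS-bla HEK 293T cells in charcoal-stripped serum (2%). Compounds are applied for 16 hr at 37C after a 6 hr pre-incubation, and reporter activity is detected with a FRET beta-lactamase substrate after 2 hr at room temperature.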

Assay [9] shares this target. Put plainly: qHTS assay to identify small molecule antagonists of the progesterone receptor (PR) signaling pathway (AID 1346795; active = well fitted inhibition curve with a large enough effect in the signal ratio in the repeat runs, not every such curve was filed as active; the % refers to the signal ratio; note: potency is the fitted concentration of half-maximal effect). Summed up:
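After 6 hr plating at 37C in 2% stripped-serum medium, PR-UAS-bla HEK293T cells got compounds, then 1 nM R5020. Sixteen hours later, LiveBLAzer substrate was applied for 2 hr at room temperature and fluorescence was recorded.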

Assay [10] can be described thus: qHTS assay to identify small molecule antagonists of the TGF-beta/Smad signaling pathway - cell viability counter screen (AID 1346824). Note: nearly all actives have a fitted effect of over 50% in size. Summed up: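 Cytotoxicity counter-screen run in the same wells as the beta-lactamase Smad reporter read: CellTiter-Glo luminescence after 30 min at room temperature. HEK 293T SBE-bla cells had 5 hr compound exposure at 37 C with TGF-beta1 (0.25 ng/mL stock).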

SMILES strings stand for the structures. Results filed as inconclusive are left out. The source holds several records for some structures; these can differ, active in one and inactive in another. Active and inactive are the calls of the source. Unless noted, calls come from the whole dose curve; as a rule, active = well fitted curve in the direction sought with a large enough effect in the repeat runs; inconclusive = weak or mixed curves; inactive = no such curve, though single readings can be large; an effect the other way counts as inactive or inconclusive.

Sequence of Thyrotropin receptor (Homo sapiens) (P16473 whole entry, looked up): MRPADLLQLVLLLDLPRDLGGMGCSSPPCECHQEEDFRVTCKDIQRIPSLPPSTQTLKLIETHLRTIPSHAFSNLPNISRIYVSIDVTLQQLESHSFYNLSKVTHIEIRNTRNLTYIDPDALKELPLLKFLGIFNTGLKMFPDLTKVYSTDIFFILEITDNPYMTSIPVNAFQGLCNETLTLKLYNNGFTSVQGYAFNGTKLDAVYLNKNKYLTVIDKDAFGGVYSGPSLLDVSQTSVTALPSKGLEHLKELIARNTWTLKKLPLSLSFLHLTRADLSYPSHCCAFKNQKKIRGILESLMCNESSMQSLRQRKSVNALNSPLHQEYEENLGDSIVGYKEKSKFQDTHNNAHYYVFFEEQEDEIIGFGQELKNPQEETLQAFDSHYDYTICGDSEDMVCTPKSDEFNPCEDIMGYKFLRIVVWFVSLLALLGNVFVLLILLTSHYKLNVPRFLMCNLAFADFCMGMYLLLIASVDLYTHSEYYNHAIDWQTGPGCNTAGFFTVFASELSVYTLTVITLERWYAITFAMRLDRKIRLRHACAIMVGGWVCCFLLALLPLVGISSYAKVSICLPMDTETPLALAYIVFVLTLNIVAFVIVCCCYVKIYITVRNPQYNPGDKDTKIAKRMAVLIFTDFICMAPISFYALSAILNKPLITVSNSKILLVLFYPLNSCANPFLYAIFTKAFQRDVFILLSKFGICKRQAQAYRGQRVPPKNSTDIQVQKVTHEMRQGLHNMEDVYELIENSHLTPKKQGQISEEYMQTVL
Sequence of Progesterone receptor (Homo sapiens) (P06401 whole entry, looked up): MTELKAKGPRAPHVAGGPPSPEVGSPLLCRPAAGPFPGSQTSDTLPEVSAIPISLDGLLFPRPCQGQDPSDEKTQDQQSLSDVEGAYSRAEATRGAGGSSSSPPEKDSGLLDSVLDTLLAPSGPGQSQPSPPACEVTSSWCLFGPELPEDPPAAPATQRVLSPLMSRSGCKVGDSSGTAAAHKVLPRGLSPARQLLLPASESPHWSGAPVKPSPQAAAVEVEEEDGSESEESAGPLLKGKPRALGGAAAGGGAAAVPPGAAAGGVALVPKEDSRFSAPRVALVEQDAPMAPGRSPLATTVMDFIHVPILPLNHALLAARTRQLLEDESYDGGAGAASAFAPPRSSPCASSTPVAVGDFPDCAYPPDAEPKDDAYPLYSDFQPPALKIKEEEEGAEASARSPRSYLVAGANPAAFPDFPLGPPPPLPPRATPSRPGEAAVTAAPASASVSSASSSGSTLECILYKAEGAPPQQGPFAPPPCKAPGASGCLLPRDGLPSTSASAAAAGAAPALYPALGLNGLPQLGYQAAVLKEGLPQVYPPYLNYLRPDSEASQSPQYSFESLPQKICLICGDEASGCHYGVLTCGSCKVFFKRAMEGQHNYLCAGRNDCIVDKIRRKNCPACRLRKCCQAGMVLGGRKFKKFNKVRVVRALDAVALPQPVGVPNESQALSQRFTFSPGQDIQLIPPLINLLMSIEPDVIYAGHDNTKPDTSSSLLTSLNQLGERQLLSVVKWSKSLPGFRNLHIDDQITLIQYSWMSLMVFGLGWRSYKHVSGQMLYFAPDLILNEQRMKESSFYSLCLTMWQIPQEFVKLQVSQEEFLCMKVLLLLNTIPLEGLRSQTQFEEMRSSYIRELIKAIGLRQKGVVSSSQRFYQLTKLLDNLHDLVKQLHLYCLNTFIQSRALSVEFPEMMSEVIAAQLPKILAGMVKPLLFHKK
Sequence of Thyrotropin-releasing hormone receptor (Homo sapiens) (P34981 whole entry, looked up): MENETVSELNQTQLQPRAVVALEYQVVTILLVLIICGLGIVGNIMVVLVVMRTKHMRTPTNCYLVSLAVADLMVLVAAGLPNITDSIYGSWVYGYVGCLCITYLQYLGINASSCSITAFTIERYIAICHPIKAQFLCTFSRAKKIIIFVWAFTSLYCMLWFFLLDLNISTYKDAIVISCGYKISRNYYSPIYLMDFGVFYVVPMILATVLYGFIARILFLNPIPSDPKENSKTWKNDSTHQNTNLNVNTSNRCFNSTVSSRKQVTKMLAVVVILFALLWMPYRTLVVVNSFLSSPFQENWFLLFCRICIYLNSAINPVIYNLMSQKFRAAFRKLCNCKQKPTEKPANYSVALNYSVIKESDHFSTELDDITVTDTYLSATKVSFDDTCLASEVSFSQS

Turning to `C1CCCCC1`, the Potency entry in assay [1], in [2], in assay [3], in assay [4], in assay [5] and in assay [6] was “inactive” throughout. Moreover, the compound was classed as inactive in assay [7].

`CC[C@H]1OC(=O)[C@H](C)[C@@H](O[C@H]2C[C@@](C)(OC)[C@@H](O)[C@H](C)O2)[C@H](C)[C@@H](O[C@@H]2O[C@H](C)C[C@H](N(C)C)[C@H]2O)[C@](C)(O)C[C@@H](C)CN(C)[C@H](C)[C@@H](O)[C@]1(C)O`: the Potency entry in assay [1], in assay [8], in assay [9], in assay [3], in assay [5] and in assay [6] was “inactive” each time. The result in assay [7] was inactive.

Turning to `CO[C@@H]1[C@@H](OC)[C@H](C)[C@@](O)(CC(=O)O)O[C@H]1[C@H](C)[C@H]1O[C@@]2(CC[C@@](C)([C@H]3CC[C@@](C)([C@@H]4O[C@@H]([C@H]5O[C@](C)(O)[C@H](C)C[C@@H]5C)C[C@@H]4OC4C[C@H](OC)[C@@H](OC)[C@H](C)O4)O3)O2)C[C@H](O)[C@H]1C` (some centres not stated), the Potency in assay [1] was 18.8 µM (active); in [2], 2.37 µM (active); in assay [9], 10.6 µM (active); in assay [3], 18.8 µM (active). Also, the outcome in assay [10] and in assay [7] was inactive. Moreover, the Potency entry in [5] and in assay [6] was “inactive” each time.

In the case of `CC(C)C(O)C(C)(C)CO` (configuration not stated), the Potency result in assay [1], in assay [2], in [3], in [5] and in assay [6] was “inactive” throughout. Further, the call in [10] and in assay [7] was inactive.

`Nc1nc(-c2ccc([N+](=O)[O-])cc2)cs1`: the Potency entry in assay [1], in [2], in [3], in assay [4], in [5] and in assay [6] was “inactive” each time. In addition, the compound was called inactive in assay [10] and in [7].

With `O=C1NC(=O)c2cccc3cccc1c23`, the Potency result in [1], in assay [2], in assay [3], in assay [4], in assay [5] and in assay [6] was “inactive” throughout. Also, the result in assay [10] and in assay [7] was inactive.

Take `CCCCOCCOC(=O)c1cccnc1`: the Potency result in [1], in assay [2], in assay [9], in [3] and in assay [5] was “inactive” each time. In addition, the compound was called inactive in [7].

For `CC(CN(CCN(CC(C)OCCO)CC(C)OCCO)CC(C)OCCO)OCCO` (configuration not stated), the Potency entry in assay [1], in assay [9], in [3], in assay [4], in assay [5] and in [6] was “inactive” each time. For the same compound, the compound was called inactive in assay [10] and in assay [7].

As for `COc1cc(OC)c2ccc(=O)oc2c1`, the Potency result in assay [1], in assay [2], in assay [3], in assay [4], in assay [5] and in assay [6] was “inactive” in each case. For the same compound, in assay [10], the result was inactive.

For `CN(C)CC/C=C1\c2ccccc2Sc2ccc(Cl)cc21`, the results for the Potency in [1] and in assay [9] were 26.6 µM (active) and 21.1 µM (active), respectively. Moreover, the Potency result in assay [2], in assay [5] and in [6] was “inactive” in each case. The outcome in [10] and in assay [7] was inactive.

As to `CC(C)(C)NCC(O)COc1cccc2c1C[C@H](O)[C@H](O)C2` (some centres not stated), the Potency entry in assay [1], in assay [2], in [9], in assay [3], in [4] and in assay [5] was “inactive” each time. For the same compound, the Potency result in assay [6] was “inactive”.

Regarding `COc1ccc2nc(S(=O)Cc3ncc(C)c(OC)c3C)[nH]c2c1` (configuration not stated), the Potency result in [1], in [5] and in [6] was “inactive” each time. Moreover, the Potency in [2] was 48 µM (active) and inactive. In addition, the outcome in [10] and in assay [7] was inactive.

As for `CCOC(=O)c1c(N)sc2c1CCN(Cc1ccccc1)C2`, the Potency entry in assay [1], in [8], in assay [9], in [3], in [4] and in [5] was “inactive” throughout. In addition, the Potency in assay [6] is 7.56 µM (active). Moreover, the compound was called inactive in assay [7].

On to `C=C(C)c1ccccc1`, for which the Potency result in [1], in assay [2], in assay [9], in [3], in assay [5] and in assay [6] was “inactive” each time. Further, the outcome in assay [10] and in [7] was inactive.

Turning to `COC(=O)C1=C(C)NC(C)=C(C(=O)OC(C)(C)CN(C)CCC(c2ccccc2)c2ccccc2)C1c1cccc([N+](=O)[O-])c1` (configuration not stated), the Potency result in [1], in [2], in assay [5] and in assay [6] was “inactive” in each case. For the same compound, the Potency in assay [9] was 6.68 µM (active). In addition, the call in [7] was inactive.

`Cc1cccc2sc(N)nc12`: the Potency entry in [1], in assay [2], in [9], in assay [3], in assay [5] and in assay [6] was “inactive” each time. In addition, the compound was classed as inactive in assay [10] and in assay [7].

Regarding `CC(C)N(C)C`, the Potency result in [1], in assay [2], in assay [9], in assay [3], in assay [4] and in assay [5] was “inactive” in each case. Further, in assay [6], the Potency result is “inactive”. In addition, the result in assay [7] was inactive.

For `CCOC(=O)c1ccc(NC(=O)CN2CCCCC2)cc1`, the Potency entry in assay [1], in assay [2], in assay [3], in assay [5] and in assay [6] was “inactive” each time. In addition, in [10], the outcome was inactive.

In the case of `O=S(=O)(O)CO`, the Potency result in [1], in [2], in [9], in assay [3], in assay [5] and in assay [6] was “inactive” throughout. The compound was classed as inactive in assay [10].

As for `CC(=O)OCC(=O)[C@@]1(OC(C)=O)[C@@H](C)C[C@H]2[C@@H]3C[C@H](F)C4=CC(=O)C=C[C@]4(C)[C@@]3(F)[C@@H](O)C[C@@]21C`, the Potency entry in assay [1], in [2], in [4] and in assay [5] was “inactive” in each case.

`COc1cc(NC(C)CCCN)c2ncccc2c1` (configuration not stated): the Potency entry in assay [1], in assay [8], in assay [9], in assay [3], in [4] and in [5] was “inactive” in each case. The Potency entry in [6] was “inactive”. Moreover, the call in assay [10] and in assay [7] was inactive.

Consider `c1ccc(CCCc2ccncc2)cc1`, for which the Potency result in assay [1], in assay [2], in assay [5] and in assay [6] was “inactive” each time. The result in assay [10] and in assay [7] was inactive.

In the case of `CN1CCCN(C(c2ccccc2)c2ccc(Cl)cc2)CC1` (configuration not stated), the Potency result in assay [1], in assay [8], in [5] and in assay [6] was “inactive” throughout. Also, the figures for the Potency in assay [9], in [3] and in assay [4] were 21.1 µM (active), 15 µM (active) and 13.3 µM (active), respectively. Besides, the compound was called inactive in assay [10].

Consider `Cc1ccc2c(c1[N+](=O)[O-])C(=O)c1ccccc1C2=O`, for which the Potency entry in assay [1], in assay [9], in assay [3], in assay [4], in assay [5] and in [6] was “inactive” each time.

Turning to `CC(CCc1ccc(O)cc1)NCCc1ccc(O)c(O)c1` (configuration not stated), the Potency entry in assay [1], in assay [8], in assay [9], in assay [3], in assay [4] and in [5] was “inactive” in each case. Moreover, in [10], the call was inactive.
